Measurements taken from PubChem BioAssay AID504832 (National Center for Advancing Translational Sciences (NCATS), 2011).
Hit rate of the full screen: of about 310,000 compounds, about 18,000 (5.8%) were called active. A call without a number means that no potency is given here. Inconclusive results (about 22%) are left out. Many of the other results were omitted from the sample, so actives are more common in it than they were. Unmarked numbers belong to inactive results. Calls come from the whole dose curve; as a rule, active = well fitted inhibition curve with a large enough effect; inconclusive = small, poorly fitted or top-dose-only effect, or another doubt; inactive = no such curve, though single readings can be large or run the other way.

test: Primary qHTS for delayed death inhibitors of the malarial parasite plastid, 48 hour incubation; details: P. falciparum luciferase growth in erythrocytes; series mostly up to 28.7 µM
Source text: The goal of this screen is to discover new antimalarial compounds that act by inhibiting the development of the apicoplast in the malarial parasite Plasmodium falciparum. The biochemical processes that make this organelle essential for erythrocytic stage parasites are not well understood. However, antibiotics such as azithromycin and tetracycline, which target the apicoplast translational machinery, have a potent antimalarial effect.
We have developed a cell-based assay that measures parasite growth based on the expression of an integrated copy of a firefly luciferase reporter. To detect small molecules that cause this "delayed death" phenotype, erythrocytes infected with the luciferase-expressing parasites were incubated with compounds for either one or two generations, corresponding to 48 and 96 hours, respectively. Compounds that inhibit parasite growth in the second generation, but not the first, should be enriched in antimalarials that target the apicoplast. Growth inhibition is detected by a decrease in luciferase activity.
Assay Provider: David Fidock and Eric Ekland, Columbia University
Keywords: NIH Roadmap, MLPCN, MLI, MLSMR, qHTS, NCGC, qHTS, malaria, luciferase, viability
Four microliters of culture medium (RPMI 1640 with 0.5% w/v Albumax (GIBCO), 24 mM sodium bicarbonate and 10 ug/mL gentamycin) were dispensed by a Multi-drop Combi into white solid 1536-well plates (Grenier) and 23 nL compound was added by a pin tool. Four microliters of infected erythrocytes (2% hematocrit, 0.1% parasitemia final concentration) in culture medium were dispensed and the plates incubated for 48 hours at 37 C in 5% CO2. Two microliters of luciferase detection reagent was added and luminescence was detected by a ViewLux (PerkinElmer) reader.
Potency is the fitted concentration of half-maximal effect.

Structure (SMILES) | Potency | activity change, negative = inhibition
N#CC(C#N)=CN=c1ccn(Cc2ccc(Cl)cc2Cl)cc1 | 2.94 µM (active) | –
CC(=O)Nc1ccc(-c2nc3ccccc3o2)cc1 | inactive | –
O=S(=O)(Nc1ccc2nc(N3CCOCC3)sc2c1)c1ccccc1 | inactive | –
COC(=O)C1=C(c2ccccc2OCc2ccccc2)C[C@@H]2CC[C@H]1N2C(=O)NCc1ccc(OC)cc1 | 13.1 µM (active) | –
Cc1cccc(CCNS(=O)(=O)c2ccc3c(c2)NC(=O)CO3)c1 | inactive | –
CCC1(c2ccccc2)C(=O)NC(=O)N(C)C1=O (stereo not given) | 16.9 µM (active) | –
Cc1ccc2c(C)c(C(=O)N(C)Cc3ccncn3)oc2c1C | inactive | –
Cn1cc(CNC(=O)c2ccc(OC3CCN(Cc4ccccn4)CC3)cc2)cn1 | inactive | –
COC(=O)c1ccc(C(=O)OC)c(NC(=S)N2CCN(c3cc(Cl)ccc3C)CC2)c1 | inactive | –
Cc1cc2nc(-c3ccc(NC(=O)c4cccnc4)cc3)oc2cc1C | inactive | –
COc1ccc([C@H]2CC(=O)C=C(/C=C/c3ccccc3)C2)cc1 | inactive | –
S=c1[nH]cc(-c2ccc(Cl)cc2)n1-c1ccccc1 | 1.85 µM (active) | –
Nc1ccc(Nc2cc(O)c3ncccc3c2)cc1 | 10.4 µM (active) | –
CCCOc1ccccc1C(=O)NCCCC(=O)O | inactive | –
CC(=O)c1ccc(Oc2cc(C)nc(-n3nc(C)cc3C)n2)cc1 | 11.7 µM (active) | –
CCOC(=O)N1CCN(Cc2nc(N)nc(Nc3ccc(C)cc3)n2)CC1 | inactive | –
COc1cc(CN2CCC(C(N)=O)CC2)ccc1OCc1ccccc1 | inactive | –
CCOC(=O)CN1CCC(c2ccccc2)CC1 | inactive | –
COc1ccc(CCNC(=O)COC(=O)C2CC2C)cc1 (stereo not given) | inactive | –
Cc1ccc(S(=O)(=O)NCCC(=O)Nc2cccc(S(N)(=O)=O)c2)cc1C | inactive | –
C#CCOCCOCCOCCNc1nc(N2CCN(C(=O)[C@H](C(C)C)n3cc(CCO)nn3)CC2)nc(N2CCN(C(=O)[C@H]([C@@H](C)CC)n3cc(CCCN=C(N)N)nn3)CC2)n1 | inactive | –
C=CCNc1scc(-c2ccccc2)[n+]1CC=C | 4.15 µM (active) | –
O=C(Nc1cccc(Cl)c1)C1CCCN(c2cnccn2)C1 (stereo not given) | inactive | –
Cc1cccc(N2CCN(C(C)C(=O)N3CCc4ccccc43)CC2)c1C (stereo not given) | inactive | –
O=C(Nc1ccc(N2CCCCC2)cc1)c1cc(S(=O)(=O)N2CCOCC2)ccc1F | inactive | –
Cc1ccccc1CN1CCN(CC(=O)NCc2ccccn2)C1=O | inactive | –
O=C(c1ccncc1)N1CCN(S(=O)(=O)c2cc(C(F)(F)F)cc(C(F)(F)F)c2)CC1 | 11.7 µM (active) | –

Structure (SMILES) | Potency | activity change, negative = inhibition
COc1ccccc1CN1CCN(C(=O)Cc2ccccc2)CC1 | inactive | –
COC(=O)c1ccccc1NC(=O)Cn1nc(C(F)(F)F)c2c1CCC2 | inactive | –
CC(=O)Nc1ccc(NC(=O)CSc2nnnn2C2CCCCC2)cc1 | inactive | –
C#CCOCCOCCOCCNc1nc(N2CCN(C(=O)[C@H](CCC(=O)O)n3cc(C(N)CO)nn3)CC2)nc(N2CCN(C(=O)[C@H](Cc3ccc(O)cc3)n3cc(C(N)[C@H](C)CC)nn3)CC2)n1 (stereo not given in full) | inactive | –
CCNC(=S)Nc1ccc(OC(F)(F)F)cc1 | inactive | –
COc1cccc(NC(=O)c2nn(-c3ccc(OC)cc3OC)c(=O)c3ccccc23)c1 | inactive | –
CCOC(=O)c1ccc(NC(=O)CSc2ncccn2)cc1 | inactive | –
COc1cc(C(=O)N(C)Cc2cccc(OC)c2OC)ccc1OCC(=O)Nc1cccc(C(F)(F)F)c1 | 11.7 µM (active) | –
COc1ccc(C2CC(c3cccs3)=NN2C(=O)CCC(=O)O)cc1OC (stereo not given) | inactive | –
CCc1nnc(NC(=O)CSCc2cc(=O)n3cc(C)sc3n2)s1 | inactive | –
CCOc1ccc(N2CC(C(=O)NCc3ccccn3)CC2=O)cc1 (stereo not given) | inactive | –
CCOC(=O)c1ccc(-c2ccc(C(=O)Nc3cccnc3)o2)cc1 | 2.62 µM (active) | –
CC1=C(C(N)=O)C(c2ccc(F)cc2)n2nc(CCCO)nc2N1 (stereo not given) | inactive | –
CCOC(=O)c1ccc(NC(=O)c2cccnc2)cc1 | inactive | –
Cc1c(C)c(C)c(S(=O)(=O)NCCc2ccccn2)c(C)c1C | inactive | –
CCCC[C@@H]1CN=C(N)N1CCc1cc(C(F)(F)F)cc(C(F)(F)F)c1 | 5.22 µM (active) | –
Cc1ccc(NC(=O)c2nc[nH]c2C(=O)N[C@@H](CCCCNC(=O)OC(C)(C)C)C(=O)OC(C)(C)C)cc1 | 13.1 µM (active) | –
CN1CCN(NC(=O)Nc2ccc(Br)cc2)CC1 | inactive | –
O=C(CN1CCCCCC1)N1c2ccccc2Sc2ccc(C(F)(F)F)cc21 | 13.1 µM (active) | –
CCCn1c(N)c(C(=O)CSc2nc3ccccc3c(=O)n2-c2ccc(OC)cc2)c(=O)[nH]c1=O | inactive | –
CC1C(=O)Nc2ccccc2N1C(=O)c1c(F)cccc1F (stereo not given) | inactive | –
Cc1cccc(OP(=O)(Oc2cccc(C)c2)OC(c2ccccc2)C(F)(F)F)c1 (stereo not given) | 10.4 µM (active) | –
O=C(COc1ccccc1Cl)N1CCCCCCC1 | inactive | –
O=C1c2cccc(OCC(=O)N3N=C(c4cccs4)CC3c3ccc(F)cc3)c2CCN1Cc1ccccc1 (stereo not given) | 7.38 µM (active) | –
O=[N+]([O-])c1ccc(NC(=S)N2CCN(c3ccccn3)CC2)cc1 | inactive | –
CCN(CC)c1ccc([N+](=O)[O-])cc1C(=O)O | inactive | –
Cc1ccc2c(c1)C1CN(C)CCC1N2C(=S)Nc1ccc(Cl)cc1Cl (stereo not given) | inactive | –

Structure (SMILES) | Potency | activity change, negative = inhibition
COc1ccc(-c2cc(C(=O)N3CCN(c4ccc(F)cc4)CC3)no2)cc1 | inactive | –
CCO[C@H]1OC(C(=O)N2CCOCC2)=C[C@@H](c2ccc3c(c2)OCO3)[C@@H]1CCCO | inactive | –
CCCCC(=O)Nc1ccc2c(c1)OCCO2 | inactive | –
O=C(Nc1nnc(C2CC2)s1)c1cc(Cl)sc1Cl | inactive | –
C=CCNC(=O)c1csc(-c2ccccc2)n1 | inactive | –
CCOc1ccc(S(=O)(=O)N2CCCC(C(=O)N3CCC(C(N)=O)CC3)C2)cc1Cl (stereo not given) | inactive | –
Cc1ccc(CN2CCN(Cc3cn(C)nc3-c3ccccc3)CC2CCO)o1 (stereo not given) | inactive | –
CCCCn1c(=O)c(C(C)=O)c(O)c2ccccc21 | inactive | –
COc1ccc(/C=C(/NC(=O)c2ccccc2)C(=O)Nc2cccc(C(=O)O)c2)cc1 | inactive | –
CN1C(C(=O)NCc2ccco2)CC2Cn3c(nc4ccccc43)C21 (stereo not given) | inactive | –
Cc1ccc(S(=O)(=O)N(C)C)cc1NC(=O)c1ccc(-n2cncn2)c([N+](=O)[O-])c1 | inactive | –
CCOc1ccccc1C(=O)NCCCn1ccnc1 | inactive | –
CC(C)c1csc(CN2CCC(CO)(Cc3ccccc3)CC2)n1 | inactive | –
COc1ccc(-n2nc(C(=O)Nc3cc(OC)c(OC)c(OC)c3)c3ccccc3c2=O)c(OC)c1 | inactive | –
CCOc1ccc(C(O)Cc2nc3ccccc3n2C)cc1 (stereo not given) | inactive | –
CN(C)S(=O)(=O)c1ccc(C(=O)NCCN=C2NS(=O)(=O)c3ccccc32)cc1 | inactive | –
S=c1[nH]ccn1-c1ccc(Cl)cc1 | inactive | –
CCO[C@@H]1OC(C(=O)N2CCOCC2)=C[C@H](C)[C@H]1CCCO | inactive | –
COc1ccc(Nc2nnc(C)c3ccccc23)cc1 | inactive | –
Cc1c(S(=O)(=O)N2CC(C)CC(C)C2)c(=O)n(C)c(=O)n1C (stereo not given) | inactive | –
CCN(CC)P(=O)(Oc1cccc(C)c1)N(CC)CC | inactive | –
O=C(Nc1ccc2c(c1)OCO2)C1CC1(Cl)Cl (stereo not given) | inactive | –
Clc1nc(NC2CCCC2)nc(N2CCOCC2)n1 | inactive | –
Cc1onc(C(=O)NN)c1C(=O)N1CCN(C(c2ccccc2)c2ccccc2)CC1 | 5.86 µM (active) | –
CCCCCn1c(=O)c(C(=O)NCc2ccccc2)c(O)c2ccccc21 | 9.28 µM (active) | –
Cc1ccccc1CN1C[C@@H]2C[C@@H](c3cn(C)nc3-c3ccccc3)N3CCC[C@@]23C1=O | 6.57 µM (active) | –
CS(=O)(=O)N(CC(=O)Nc1ccc(F)cc1)C1CCCCC1 | inactive | –

Structure (SMILES) | Potency | activity change, negative = inhibition
C/C(=N\NC(=O)c1cc(-c2ccc(O)cc2)nc2ccccc12)c1cccnc1 | inactive | –
COc1ccc(C2=NN(C(=O)CSc3nc(=O)n4ccc(C)cc4n3)C(c3ccc(C)cc3)C2)cc1 (stereo not given) | 9.28 µM (active) | –
COc1ccc(C/C(N)=N/OC(=O)c2ccco2)cc1OC | inactive | –
Cc1cccc2sc(N(CCCN(C)C)C(=O)CCS(=O)(=O)c3ccccc3)nc12 | inactive | –
O=c1ccc(S(=O)(=O)N2CCCC2)cn1Cc1nc(-c2ccccc2)no1 | inactive | –
COc1ccc(N2CC(NS(=O)(=O)c3ccc4ccccc4c3)CC2=O)cc1 (stereo not given) | inactive | –
C#CCOCCOCCOCCNc1nc(N2CCN(C(=O)CCCCCCCCCCNC(=O)[C@H](CCCCN)n3cc(C)nn3)CC2)nc(N2CCN(C(=O)CCCCCCCCCCNC(=O)[C@H](CO)n3cc(CCCSC)nn3)CC2)n1 | 0.586 µM (active) | –
Cc1cc(C)n(-c2ccc(NC(=O)C3CCCCN3C(=O)c3cccs3)cc2)n1 (stereo not given) | inactive | –
Cc1cccc(NC(=O)c2cccc(C(=O)Nc3cccc(C)c3C)n2)c1C | inactive | –
CS(=O)(=O)c1sc(C(=O)NC(=S)Nc2ccc(OC(F)(F)F)cc2)c2c1C=CCC2 | 2.62 µM (active) | –
COc1ccc(NC(=O)CN(C)CC(=O)Nc2cccc(C(F)(F)F)c2)cc1 | inactive | –
CCOC(=O)C1CCN(C(=O)COC(=O)C2CCN(S(=O)(=O)c3ccc4c(c3)OCCO4)CC2)CC1 | 13.1 µM (active) | –
COc1ccc(N2CCN(C(=O)Cn3cnc4sc(C)c(S(=O)(=O)N5CCOCC5)c4c3=O)CC2)cc1 | inactive | –
Cc1cccc(N(C)C(=O)c2cc(S(=O)(=O)N3CCCCC3)c[nH]2)c1 | inactive | –
CCOC(=O)Cn1c(O)c(N=NC(=O)CNC(=O)Cc2ccccc2)c2ccccc21 | inactive | –
Cc1c(C(=O)N2CCCC2)c(S(=O)(=O)NCC(C)c2ccccc2)c(C)n1C (stereo not given) | inactive | –
O=C(NCc1cccnc1)c1cc(S(=O)(=O)N2CCOCC2)c(Cl)cc1Cl | inactive | –
COC(=O)CCNc1ccc2c(c1)OCCO2 | inactive | –
COC(=O)C1(O)CC(C(C)C)=NN1C(=O)c1ccc(Cl)cc1 (stereo not given) | inactive | –
CCOC(=O)N1CCN(CCC(=O)Nc2cc(OC)ccc2OC)CC1 | inactive | –
COC(=O)c1sccc1NC(=O)c1ccc(Cl)cc1 | inactive | –
COc1ccc(OCCCCN2CCC(C)CC2)cc1 | – | -11.4% [at 0.00184 µM]
CC(=O)NC12CC3CC(C1)CC(C(=O)N1CCN(C(=O)c4ccco4)CC1)(C3)C2 | inactive | –
O=C(Nc1ccc(OCC(=O)N2CCOCC2)cc1)c1cc(F)c(F)cc1Cl | inactive | –
